These results are taken from PubChem BioAssay (Tox21).

Where “and” joins values, the source holds several entries; their conditions need not be identical. Equal values may be shown once. Results filed as inconclusive are left out. The source holds several records for some structures; these can differ, active in one and inactive in another. Calls of active or inactive are those of the source. Unless noted, calls come from the whole dose curve; as a rule, active = well fitted curve in the direction sought with a large enough effect in the repeat runs; inconclusive = weak or mixed curves; inactive = no such curve, though single readings can be large; an effect the other way counts as inactive or inconclusive.

Assay [1] addresses Progesterone receptor (Homo sapiens) (UniProt P06401). As to the kind of experiment: qHTS assay to identify small molecule agonists of the progesterone receptor (PR) signaling pathway (AID 1346784; calls by dose curve; note: nearly all actives have a fitted effect of over 30% in size). An outline of the steps:
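Reporter assay, GripTite PR-UAS-bla HEK 293T cells: 16 hr exposure to DMSO-dissolved compounds at 37C, 5% CO2, in steroid-depleted (2% charcoal-stripped FBS) medium; beta-lactamase measured by FRET fluorescence.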
(In qHTS, concentration-response curves come from the screen itself.)

Assay [2] has the same target. As to the kind of experiment: qHTS assay to identify small molecule antagonists of the progesterone receptor (PR) signaling pathway (AID 1346795; active = well fitted inhibition curve with a large enough effect in the signal ratio in the repeat runs, not every such curve was filed as active; the % refers to the signal ratio). In outline:
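Stimulus R5020 at 1 nM final; cells HEK293T PR-UAS-bla; medium with 2% charcoal-stripped FBS; compound exposure 16 hr at 37C, 5% CO2; detection by FRET beta-lactamase substrate, 2 hr, room temperature.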

Assay [3] can be described thus: qHTS assay to identify small molecule antagonists of the progesterone receptor (PR) signaling pathway - cell viability counter screen (AID 1346798). Note: series mostly up to about 92 µM; nearly all actives have a fitted effect of over 50% in size. An outline of the steps: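 In the same plates used for the beta-lactamase readout, cell viability of compound- and R5020-treated PR-UAS-bla HEK293T cells (16 hr, 37C) was assessed by CellTiter-Glo luminescence.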
The nature of assay [4]: qHTS assay to identify small molecule agonists of the progesterone receptor (PR) signaling pathway - cell viability counter screen (AID 1346799; calls by dose curve; note: nearly all actives have a fitted effect of over 45% in size). In outline: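 Multiplexed viability read: CellTiter-Glo luminescence, 30 min RT, following LiveBLAzer FRET measurement on PR-UAS-bla HEK293T cells exposed to compounds 16 hr.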
The nature of assay [5]: qHTS assay to identify small molecule antagonists of the TGF-beta/Smad signaling pathway - cell viability counter screen (AID 1346824). Note: nearly all actives have a fitted effect of over 50% in size. Note: potency is the fitted concentration of half-maximal effect. An outline of the steps:
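SBE-bla HEK 293T cells, incubated overnight, then compound plus 0.25 ng/mL TGF-beta1 (stock added) for 5 hr at 37 C. Viability was read in the same wells by CellTiter-Glo luminescence after 30 min at room temperature.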

Assay [6] is described as follows: qHTS assay to identify small molecule agonists of the TGF-beta/Smad signaling pathway - cell viability counter screen (AID 1346829). For activity change, negative = cytotoxicity: top concentration of the series differs between compounds. Note: nearly all actives have a fitted effect of over 45% in size. Note: potency is the fitted concentration of half-maximal effect. An outline of the steps:
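Here the cytotoxicity of library compounds is measured in SBE-bla HEK 293T cells treated for 5 hr, using CellTiter-Glo added to wells already read for the beta-lactamase reporter.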

Assay [7] can be described thus: qHTS assay to identify small molecule agonists of the TGF-beta/Smad signaling pathway (AID 1346859; active = well fitted activation curve with a large enough effect in the signal ratio in the repeat runs, not every such curve was filed as active; the % refers to the signal ratio; note: series mostly up to about 77 µM). An outline of the steps: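 Screening used HEK 293T SBE-bla cells at 4,000/well. Test agents: 5 hr, 37 C. Detection: FRET substrate, 2 hr RT, then excitation 405 nm with emissions at 460 and 530 nm.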
Assay [8] concerns the target Thyrotropin-releasing hormone receptor (Homo sapiens) (UniProt P34981). The experiment in a line: qHTS assay to identify small molecule antagonists of the thyrotropin-releasing hormone receptor (TRHR) signaling pathway (AID 1346877; active = well fitted inhibition curve with a large enough effect in the repeat runs, not every such curve was filed as active; note: series mostly up to about 51 µM). An outline of the steps: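 TRHR-expressing HEK293 cells were seeded, cultured 18 h at 37 °C, then loaded with calcium dye for 2 h. Compounds were pre-incubated 5 min at room temperature before 1 nM TRH (final) was added, and kinetic fluorescence was recorded for 3 min.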

For assay [9] the target is unchanged. As to the kind of experiment: qHTS assay to identify small molecule agonists of the thyrotropin-releasing hormone receptor (TRHR) signaling pathway (AID 1346891; calls by dose curve; note: series mostly up to about 58 µM). An outline of the steps: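 Readout was intracellular calcium fluorescence in TRHR-Hek293 cells. Cells were incubated 18 h, dye-loaded 2 h at 37 °C, and treated with compound in agonist mode.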
The nature of assay [10]: Human pregnane X receptor (PXR) small molecule agonists, qHTS cell viability counter screen (AID 1346977). Note: nearly all actives have a fitted effect of over 50% in size. Note: potency is the fitted concentration of half-maximal effect. An outline of the steps:
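In each well, the PXR reporter HepG2 line was checked for viability: CellTiter-Fluor reagent added 23hr post-dosing, fluorescence read after 1hr incubation at 37C.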

Assay [11] is described as follows: Caspase-3/7 induction in HepG2 cells by small molecules, qHTS assay (AID 1346978). Note: nearly all actives have a fitted effect of over 15% in size. An outline of the steps: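 Wild-type HepG2 cells, 2,000/well, settled 5 hr at 37 C and 5% CO2, then compound-treated for 17 hr; caspase-3/7 activity read by luminescent Caspase-Glo 3/7 after 30 min at room temperature.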
Assay [12] is described as follows: Caspase-3/7 induction in CHO-K1 cells by small molecules, qHTS cell viability counter screen (AID 1346979). Note: nearly all actives have a fitted effect of over 35% in size. Note: potency is the fitted concentration of half-maximal effect. An outline of the steps: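 Following a 5hr settling period, CHO-K1 cells at 1,500 per well received DMSO-dissolved compounds. Cell viability was quantified 16hr later by CellTiter-Fluor fluorescence, measured after 1hr with reagent at 37C.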
A short description of assay [13]: Caspase-3/7 induction in CHO-K1 cells by small molecules, qHTS assay (AID 1346980). Note: nearly all actives have a fitted effect of over 15% in size. In outline:
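Wild-type CHO-K1 cells exposed to compounds for 17hr at 37 C, 5% CO2. Caspase-3/7 activity then measured by Caspase-Glo 3/7 luminescence after 30min at room temperature.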

The nature of assay [14]: Caspase-3/7 induction in HepG2 cells by small molecules, qHTS cell viability counter screen (AID 1346981). For activity change, negative = cytotoxicity: series mostly up to about 92 µM. Note: nearly all actives have a fitted effect of over 30% in size. Note: potency is the fitted concentration of half-maximal effect. In outline: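 Wild-type HepG2 cells (2,000/well) were allowed to settle for 5 hr at 37 C, 5% CO2, then dosed with compounds in DMSO by pin transfer. After 16 hr at 37 C, CellTiter-Fluor was added and fluorescence read 1 hr later.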
Assay [15] has as its target Cytochrome P450 2D6 (Homo sapiens) (UniProt P10635). The experiment in a line: Cytochrome P450 Family 2 Subfamily D Member 6 (CYP2D6) small molecule antagonists: luciferase reporter qHTS assay (AID 1671196). For activity change, negative = inhibition: series mostly up to about 120 µM. Note: nearly all actives have a fitted effect of over 50% in size. Note: potency is the fitted concentration of half-maximal effect. In outline: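 CYP2D6 enzyme–substrate mix was held with compound for 10 min at room temperature, then NADPH regeneration solution was added and the reaction ran 1 h at room temperature. Luciferin product was detected by luminescence after 20 min with detection reagent.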
(In general: Reporter assays use an easily measured gene product as a stand-in for the process of interest.)

Assay [16] has as its target Cytochrome P450 2C19 (Homo sapiens) (UniProt P33261). The experiment in a line: Cytochrome P450 Family 2 Subfamily C Member 19 (CYP2C19) small molecule antagonists: luciferase reporter qHTS assay (AID 1671197). For activity change, negative = inhibition: series mostly up to about 120 µM. Note: nearly all actives have a fitted effect of over 65% in size. Note: potency is the fitted concentration of half-maximal effect. An outline of the steps: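 Light output is proportional to CYP2C19 activity: proluciferin substrate is converted to luciferin, then detected by a luciferin detection reagent that also stops the 1 h, 37C NADPH-driven reaction. Ketoconazole serves as positive control.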

The target of assay [17] is Cytochrome P450 2C9 (Homo sapiens) (UniProt P11712). The experiment in a line: Cytochrome P450 Family 2 Subfamily C Member 9 (CYP2C9) small molecule antagonists: luciferase reporter qHTS assay (AID 1671198). For activity change, negative = inhibition: series mostly up to about 120 µM. Note: nearly all actives have a fitted effect of over 50% in size. Note: potency is the fitted concentration of half-maximal effect. An outline of the steps: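 P450-Glo proluciferin substrate with CYP2C9 enzyme; 10 min RT preincubation, then NADPH regeneration 1 h at 37C; luciferin detection reagent 20 min RT, luminescence in relative luminescence units.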
Chain of Cytochrome P450 2C9 (Homo sapiens) (P11712 whole entry, looked up): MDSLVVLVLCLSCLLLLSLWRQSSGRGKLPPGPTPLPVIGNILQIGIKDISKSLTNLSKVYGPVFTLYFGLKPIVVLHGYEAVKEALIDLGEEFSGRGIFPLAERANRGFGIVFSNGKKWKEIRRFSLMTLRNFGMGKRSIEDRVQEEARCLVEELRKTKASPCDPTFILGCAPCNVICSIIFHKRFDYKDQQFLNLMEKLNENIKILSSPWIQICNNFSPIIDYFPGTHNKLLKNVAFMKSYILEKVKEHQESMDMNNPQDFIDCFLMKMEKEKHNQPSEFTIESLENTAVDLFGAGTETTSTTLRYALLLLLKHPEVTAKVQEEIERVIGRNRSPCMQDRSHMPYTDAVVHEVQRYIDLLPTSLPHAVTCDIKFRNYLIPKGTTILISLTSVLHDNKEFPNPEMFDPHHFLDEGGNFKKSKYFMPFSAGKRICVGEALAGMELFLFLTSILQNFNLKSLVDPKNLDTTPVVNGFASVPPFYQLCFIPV

Assay [18] has as its target Nuclear receptor subfamily 1 group I member 2 (Homo sapiens) (UniProt O75469). The experiment in a line: Human pregnane X receptor (PXR) small molecule agonists, qHTS assay (AID 1346982). Note: nearly all actives have a fitted effect of over 35% in size. An outline of the steps: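 PXR-Luc HepG2 cells (CYP3A4 promoter-driven luciferase) were seeded in medium with 5% charcoal-stripped FBS, left 5 hr at 37 C, then exposed to compounds in DMSO for 24 hr. Luminescence was read after ONE-Glo addition.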

For assay [19] the target is unchanged. As to the kind of experiment: CYP3A4 induction through human pregnane X receptor (PXR) by small molecules, qHTS assay (AID 1346984). Note: nearly all actives have a fitted effect of over 40% in size. In outline:
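DPX-2 cells (HepG2 co-transfected with PXR and CYP3A4 promoter-luciferase) treated with compounds 24 h at 37C; luciferin-IPA CYP3A4 substrate 3uM final added for 3 h, then One-Glo; luminescence read. qHTS format.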

Assay [20] has the same target. The experiment in a line: Human pregnane X receptor (PXR) activation by small molecules, qHTS assay (AID 1346985). Note: nearly all actives have a fitted effect of over 40% in size. An outline of the steps:
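DPX-2 cells (HepG2 co-transfected with a PXR response element and a CYP3A4-promoter luciferase construct) were seeded at 2,000 per well, rested 5 hr at 37C, then exposed to DMSO-dissolved compounds for 24 hr. Activation was read as luciferase luminescence.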
% is set by controls: 0 for no effect and ±100 for the full control effect.

Chain of Cytochrome P450 2D6 (Homo sapiens) (P10635 whole entry, looked up): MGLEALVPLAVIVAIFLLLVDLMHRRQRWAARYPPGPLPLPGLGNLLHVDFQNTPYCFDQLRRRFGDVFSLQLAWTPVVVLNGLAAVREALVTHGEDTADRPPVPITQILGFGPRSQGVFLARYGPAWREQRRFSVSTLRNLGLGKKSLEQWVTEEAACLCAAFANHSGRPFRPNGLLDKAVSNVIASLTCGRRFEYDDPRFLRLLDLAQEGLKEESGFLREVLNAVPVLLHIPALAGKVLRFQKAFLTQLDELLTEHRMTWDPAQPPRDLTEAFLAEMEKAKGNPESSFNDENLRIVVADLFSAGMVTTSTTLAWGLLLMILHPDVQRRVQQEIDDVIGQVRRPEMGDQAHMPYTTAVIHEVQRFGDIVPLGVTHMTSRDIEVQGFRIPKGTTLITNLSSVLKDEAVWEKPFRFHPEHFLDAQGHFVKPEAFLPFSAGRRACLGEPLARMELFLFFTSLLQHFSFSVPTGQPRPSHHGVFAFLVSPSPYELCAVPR
Chain of Progesterone receptor (Homo sapiens) (P06401 whole entry, looked up): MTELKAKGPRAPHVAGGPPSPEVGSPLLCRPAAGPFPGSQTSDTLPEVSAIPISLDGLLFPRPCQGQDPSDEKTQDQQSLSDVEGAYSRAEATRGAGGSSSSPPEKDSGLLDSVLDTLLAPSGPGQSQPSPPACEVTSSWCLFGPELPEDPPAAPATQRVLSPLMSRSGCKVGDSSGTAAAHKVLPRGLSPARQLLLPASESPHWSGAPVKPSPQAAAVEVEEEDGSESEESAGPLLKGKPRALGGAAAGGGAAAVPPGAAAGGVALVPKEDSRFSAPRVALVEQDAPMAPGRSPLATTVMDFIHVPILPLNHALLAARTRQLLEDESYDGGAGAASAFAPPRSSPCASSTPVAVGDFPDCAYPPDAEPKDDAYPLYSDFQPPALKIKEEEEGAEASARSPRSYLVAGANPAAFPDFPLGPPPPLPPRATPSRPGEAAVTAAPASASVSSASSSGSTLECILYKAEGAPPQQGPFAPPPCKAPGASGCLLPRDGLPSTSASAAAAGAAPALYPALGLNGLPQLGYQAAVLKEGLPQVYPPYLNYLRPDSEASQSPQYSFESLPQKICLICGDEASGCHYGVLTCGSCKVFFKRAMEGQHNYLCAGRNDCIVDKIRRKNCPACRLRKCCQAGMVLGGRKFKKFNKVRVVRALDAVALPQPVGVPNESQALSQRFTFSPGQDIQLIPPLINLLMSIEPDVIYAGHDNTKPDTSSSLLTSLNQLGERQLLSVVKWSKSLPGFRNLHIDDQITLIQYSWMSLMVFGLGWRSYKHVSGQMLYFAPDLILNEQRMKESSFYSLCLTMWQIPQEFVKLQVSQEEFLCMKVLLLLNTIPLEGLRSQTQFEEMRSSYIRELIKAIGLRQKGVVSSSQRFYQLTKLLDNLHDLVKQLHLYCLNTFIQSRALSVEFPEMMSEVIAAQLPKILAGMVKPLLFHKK
Chain of Cytochrome P450 2C19 (Homo sapiens) (P33261 whole entry, looked up): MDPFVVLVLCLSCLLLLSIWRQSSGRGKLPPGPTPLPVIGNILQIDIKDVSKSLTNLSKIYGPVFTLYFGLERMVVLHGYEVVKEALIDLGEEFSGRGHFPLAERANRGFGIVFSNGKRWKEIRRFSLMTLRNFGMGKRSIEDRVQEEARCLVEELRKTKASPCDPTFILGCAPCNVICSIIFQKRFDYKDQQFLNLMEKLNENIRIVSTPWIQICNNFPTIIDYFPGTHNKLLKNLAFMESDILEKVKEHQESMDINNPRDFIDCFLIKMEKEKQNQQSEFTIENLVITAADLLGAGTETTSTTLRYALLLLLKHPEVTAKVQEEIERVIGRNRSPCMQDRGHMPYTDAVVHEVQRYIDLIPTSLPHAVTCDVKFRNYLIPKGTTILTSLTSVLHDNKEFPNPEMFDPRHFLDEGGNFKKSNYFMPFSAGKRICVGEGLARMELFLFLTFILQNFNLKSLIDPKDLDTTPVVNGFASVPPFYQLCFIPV
Chain of Nuclear receptor subfamily 1 group I member 2 (Homo sapiens) (O75469 whole entry, looked up): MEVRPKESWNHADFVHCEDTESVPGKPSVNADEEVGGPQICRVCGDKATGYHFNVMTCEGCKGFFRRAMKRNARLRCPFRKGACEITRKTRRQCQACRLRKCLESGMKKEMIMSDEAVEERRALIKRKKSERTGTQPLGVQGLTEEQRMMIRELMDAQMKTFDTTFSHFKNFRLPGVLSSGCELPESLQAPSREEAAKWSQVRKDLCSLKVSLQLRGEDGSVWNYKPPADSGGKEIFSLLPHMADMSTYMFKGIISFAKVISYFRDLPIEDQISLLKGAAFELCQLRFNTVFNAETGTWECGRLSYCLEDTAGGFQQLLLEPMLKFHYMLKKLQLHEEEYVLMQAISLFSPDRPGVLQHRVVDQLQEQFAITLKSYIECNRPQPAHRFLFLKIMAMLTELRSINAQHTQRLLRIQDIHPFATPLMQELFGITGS
Chain of Thyrotropin-releasing hormone receptor (Homo sapiens) (P34981 whole entry, looked up): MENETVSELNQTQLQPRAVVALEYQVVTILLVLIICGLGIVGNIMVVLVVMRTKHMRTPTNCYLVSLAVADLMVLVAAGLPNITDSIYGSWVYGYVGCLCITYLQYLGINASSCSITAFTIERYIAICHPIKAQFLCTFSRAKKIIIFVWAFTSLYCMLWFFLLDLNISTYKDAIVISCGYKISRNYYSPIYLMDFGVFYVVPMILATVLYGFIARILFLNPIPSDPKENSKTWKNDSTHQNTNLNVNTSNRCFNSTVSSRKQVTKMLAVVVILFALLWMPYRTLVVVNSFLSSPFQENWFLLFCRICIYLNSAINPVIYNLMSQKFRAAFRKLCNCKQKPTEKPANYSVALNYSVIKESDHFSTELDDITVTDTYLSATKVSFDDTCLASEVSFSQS

As to `CCCCCCCCCCCCO`, the Potency entry in assay [1], in assay [2], in assay [3], in assay [4], in assay [5] and in assay [6] was “inactive” throughout. For the same compound, the Potency entry in assay [8], in assay [9], in assay [10], in assay [11], in assay [12] and in [13] was “inactive” in each case. The Potency entry in [14] and in assay [15] was “inactive” in each case. Moreover, the outcome in [7] was inactive. In addition, the Potency in assay [16] is 31.3 µM (active); in assay [17], “inactive and 22.2 µM (active)”.
`CC(C)[N+](C)(CCOC(=O)C1c2ccccc2Oc2ccccc21)C(C)C`: the Potency result in assay [1], in assay [2], in assay [3], in assay [4], in [5] and in assay [6] was “inactive” in each case. Moreover, the Potency entry in assay [9], in [10], in assay [12], in [13], in [14] and in assay [18] was “inactive” each time. The Potency entry in assay [19], in assay [20], in [16] and in [17] was “inactive” throughout. Further, the compound was called inactive in assay [7]. Also, the Potency in [15] was 100 nM (active) and 195 nM (active).
With `O=[Se](O)O`, the Potency entry in assay [1], in assay [2], in assay [3], in assay [4], in assay [9] and in assay [11] was “inactive” each time. Besides, in assay [15], the Potency entry was “inactive”. Moreover, the Potency in [5] is 2.46 µM (active); in assay [6] it was 2.19 µM (active); in [10], 24.4 µM (active); in assay [12], 54.5 µM (active); in assay [14], 24.4 µM (active); in assay [16], 56.5 µM (active). The Potency in assay [17] was 7.11 µM (active). For the same compound, the viability change, negative = cytotoxic in [5] is 0.606% [at 15.8 µM] (inactive). The activity change, negative = cytotoxicity in [6] is 8.13% [at 15.8 µM] (inactive); in assay [10] it was 6.76% [at 19 µM] (inactive); in assay [12], 5.77% [at 19 µM] (inactive); in assay [14], 2.81% [at 19 µM] (inactive). In addition, the activation in assay [7] is -0.714% [at 15.8 µM] (inactive). Also, the activity change, negative = inhibition in assay [16] was -23.6% [at 23.6 µM] (inactive).
`CCCCCC1C(=O)CCC1CC(=O)OC` (stereo unspecified): the Potency result in [1], in assay [2], in assay [3], in assay [4], in assay [5] and in assay [6] was “inactive” throughout. Besides, the Potency entry in assay [9], in assay [10], in assay [11], in assay [12], in assay [14] and in assay [15] was “inactive” throughout. In assay [7], the compound was classed as inactive. Besides, the Potency in assay [16] was 993 nM (active) and 3.56 µM (active); in assay [17] it was 24.9 µM (active) and 31.7 µM (active).
Consider `Nc1ccc(O)c(N)c1`, for which the Potency entry in [1], in assay [2], in assay [3], in assay [4], in [5] and in assay [6] was “inactive” throughout. Further, the Potency result in [9], in [11], in assay [13] and in assay [18] was “inactive” in each case. Besides, the outcome in assay [7] was inactive. Further, the Potency in assay [10] was 44.7 µM (active); in assay [12] it was 60.7 µM (active) and 30.6 µM (active); in [14], 54.1 µM (active) and 48.6 µM (active); in [15] it was 35.3 µM (active) and 31.7 µM (active); in [16], 35.3 µM (active) and 35.6 µM (active); in [17], 35.3 µM (active) and 71 µM (active).
Regarding `Cc1ccc(S(=O)(=O)NCl)cc1`, the Potency entry in assay [1], in assay [2], in assay [3], in assay [4], in assay [5] and in assay [6] was “inactive” each time. For the same compound, the Potency entry in [10], in [11], in assay [12], in assay [13], in [14] and in [18] was “inactive” each time. For the same compound, the Potency result in assay [19], in assay [20], in assay [15] and in assay [16] was “inactive” throughout. Also, in assay [7], the result was inactive. In [17], the Potency result was “inactive and 75.1 µM (active)”.
